The source made the active and inactive calls.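 The calls were made as follows: active = GFP response below 50% of the DMSO control; inconclusive = fewer than 70 events counted for a yeast strain; inactive = the rest.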
Assay: hit retest on RPL19A-GFP reporter strain – cell-based, S. cerevisiae, flow cytometry, cherry picks, mother/daughter gates, confirmation (AID 2270)
Conditions: 3 h, at 10 µM, stronger effect = lower value, 100 = same GFP as DMSO wells

Compound	GFP response vs DMSO
Cc1ccc(C(=O)NNC(=S)NC(=O)COc2ccccc2)cc1	122% (inactive)
O=C(OCc1cc(Cl)ccc1OC(F)F)c1ccc([N+](=O)[O-])o1	97% (inactive)
O=C(OCCOc1ccccc1)c1n[nH]c2ccccc12	96.4% (inactive)
O=C1C=CC(=O)N1c1ccc(Sc2ccc([N+](=O)[O-])cc2)cc1	74% (inactive)
CCn1c(=O)c(C(=O)Nc2ccsc2C(=O)OC)c(O)c2ccccc21	103% (inactive)
COCC(=O)Nc1cc([N+](=O)[O-])ccc1C	99.5% (inactive)
O=C1/C(=C\c2ccc(O)c(O)c2)SC(=S)N1Cc1ccccc1	100% (inactive)
COc1ccc(C(=O)/C=C2/C(=O)Nc3ccccc32)cc1	86.7% (inactive)
O=C(Nc1cc(Sc2ccccn2)cc([N+](=O)[O-])c1)c1ccc(Cl)cc1	99% (inactive)
c1ccc(-c2cccc(-c3ccccn3)n2)nc1	92.9% (inactive)
CN1CCSc2ccc(C(=O)Nc3cccc(F)c3)cc21	95.2% (inactive)
Cc1nn(C)cc1C(C)NC(=O)c1cc(COc2ccc(F)c(F)c2)on1 (stereo not given)	101% (inactive)
Oc1ccccc1/C=N/c1c(-c2ccco2)nc2ccccn12	99.5% (inactive)
CC(C(=O)NCCc1ccc(F)cc1)N1CCN(Cc2ccccc2)CC1 (stereo not given)	96.5% (inactive)
COc1ccc(C(=O)/C=C2/C(=O)Nc3ccccc32)cc1OC	98.2% (inactive)
COC(=O)CNc1c(-c2ccccn2)nc2ccc(Br)cn12	100% (inactive)
C=CCOc1ccc(/C=C2\N=C(C)OC2=O)cc1OC	105% (inactive)
COc1ccccc1C1CC(c2c(-c3ccccc3)c3cc(Cl)ccc3[nH]c2=O)=NN1S(C)(=O)=O (stereo not given)	97.6% (inactive)
COC(=O)Cn1nc(-c2ccccc2)c2ccccc21	92% (inactive)
COc1ccccc1C(=O)NNC(=O)C(=O)Nc1cccc(Cl)c1C	106% (inactive)

Compound	GFP response vs DMSO
O=C(NCC(=O)N1CCCC1)c1cccs1	99.8% (inactive)
COC(=O)Cc1csc(Nc2ccc(F)c(Cl)c2)n1	101% (inactive)
O=C1C2C3C=CC(CO)(O3)C2C(=O)N1c1ccccc1-c1ccccc1 (stereo not given)	113% (inactive)
COC(=O)c1ccc(/C=C/C(=O)c2ccc(OC)c(OC)c2)cc1	101% (inactive)
Cn1c(=O)c2ccccc2n(Cc2cccc(F)c2)c1=O	97.6% (inactive)
COc1cc(/C=C/C(=O)c2c(O)cc(C)oc2=O)cc(OC)c1O	98.2% (inactive)
O=[N+]([O-])c1cc(Cl)ccc1Sc1ccccn1	104% (inactive)
COc1ccc(NC(=O)CCc2nc(-c3ccccc3F)no2)cc1	95.6% (inactive)
COc1ccc(-c2nnc(NC(=O)c3ccc(S(=O)(=O)N4COCC4(C)C)cc3)o2)cc1	96.5% (inactive)
C/C(CCC12CC3CC(CC(C3)C1)C2)=N\NC(N)=S	87.9% (inactive)
C=CCn1cc(/C=C/c2cc[n+](C)cc2)c2ccccc21	102% (inactive)
Cc1ccc(S(=O)(=O)Cc2cc(F)c([N+](=O)[O-])cc2[N+](=O)[O-])cc1	74.2% (inactive)
CS(=O)(=O)N1N=C(c2ccco2)CC1c1ccccc1 (stereo not given)	100% (inactive)
NC(=O)CSCc1c(Cl)cccc1Cl	101% (inactive)
N#C/C(=C\c1c(N2CCCCCC2)nc2ccccn2c1=O)C(=O)NCc1ccco1	96% (inactive)
O=C(OCc1ccco1)c1ccc(S(=O)(=O)N2CCCCC2)cc1	101% (inactive)
O=C(OCC(=O)N1CCN(C(=O)c2ccco2)CC1)c1cc(-c2ccc(Cl)c(Cl)c2Cl)nc2ccccc12	90.1% (inactive)
COc1ccc(/C(C)=N/NC(=O)c2ccc(N(C)C)cc2)cc1	103% (inactive)
O=C(c1ccccc1Br)N1CCN(c2ccccc2)CC1	104% (inactive)
O=C(Nc1nc(-c2ccc(Cl)cc2)cs1)c1cccnc1	96.8% (inactive)

Same assay, conditions: 3 h, measured here: daughter cell gate, at 10 µM, stronger effect = lower value, 100 = same GFP as DMSO wells

Compound	GFP response vs DMSO [%]
Cc1ccc(C(=O)NNC(=S)NC(=O)COc2ccccc2)cc1	92.1
O=C(OCc1cc(Cl)ccc1OC(F)F)c1ccc([N+](=O)[O-])o1	99.8
O=C(OCCOc1ccccc1)c1n[nH]c2ccccc12	95.7
O=C1C=CC(=O)N1c1ccc(Sc2ccc([N+](=O)[O-])cc2)cc1	96.8
CCn1c(=O)c(C(=O)Nc2ccsc2C(=O)OC)c(O)c2ccccc21	101
COCC(=O)Nc1cc([N+](=O)[O-])ccc1C	101
O=C1/C(=C\c2ccc(O)c(O)c2)SC(=S)N1Cc1ccccc1	99.1
COc1ccc(C(=O)/C=C2/C(=O)Nc3ccccc32)cc1	88.1
O=C(Nc1cc(Sc2ccccn2)cc([N+](=O)[O-])c1)c1ccc(Cl)cc1	99.6
c1ccc(-c2cccc(-c3ccccn3)n2)nc1	82.8
CN1CCSc2ccc(C(=O)Nc3cccc(F)c3)cc21	91.8
Cc1nn(C)cc1C(C)NC(=O)c1cc(COc2ccc(F)c(F)c2)on1 (stereo not given)	100
Oc1ccccc1/C=N/c1c(-c2ccco2)nc2ccccn12	98.1
CC(C(=O)NCCc1ccc(F)cc1)N1CCN(Cc2ccccc2)CC1 (stereo not given)	97
COc1ccc(C(=O)/C=C2/C(=O)Nc3ccccc32)cc1OC	98.8
COC(=O)CNc1c(-c2ccccn2)nc2ccc(Br)cn12	103
C=CCOc1ccc(/C=C2\N=C(C)OC2=O)cc1OC	107
COc1ccccc1C1CC(c2c(-c3ccccc3)c3cc(Cl)ccc3[nH]c2=O)=NN1S(C)(=O)=O (stereo not given)	98.9
COC(=O)Cn1nc(-c2ccccc2)c2ccccc21	88.5
COc1ccccc1C(=O)NNC(=O)C(=O)Nc1cccc(Cl)c1C	111

Compound	GFP response vs DMSO [%]
O=C(NCC(=O)N1CCCC1)c1cccs1	99.6
COC(=O)Cc1csc(Nc2ccc(F)c(Cl)c2)n1	102
O=C1C2C3C=CC(CO)(O3)C2C(=O)N1c1ccccc1-c1ccccc1 (stereo not given)	117
COC(=O)c1ccc(/C=C/C(=O)c2ccc(OC)c(OC)c2)cc1	101
Cn1c(=O)c2ccccc2n(Cc2cccc(F)c2)c1=O	97.8
COc1cc(/C=C/C(=O)c2c(O)cc(C)oc2=O)cc(OC)c1O	99.6
O=[N+]([O-])c1cc(Cl)ccc1Sc1ccccn1	102
COc1ccc(NC(=O)CCc2nc(-c3ccccc3F)no2)cc1	95.9
COc1ccc(-c2nnc(NC(=O)c3ccc(S(=O)(=O)N4COCC4(C)C)cc3)o2)cc1	98.1
C/C(CCC12CC3CC(CC(C3)C1)C2)=N\NC(N)=S	84.6
C=CCn1cc(/C=C/c2cc[n+](C)cc2)c2ccccc21	99.6
Cc1ccc(S(=O)(=O)Cc2cc(F)c([N+](=O)[O-])cc2[N+](=O)[O-])cc1	88.4
CS(=O)(=O)N1N=C(c2ccco2)CC1c1ccccc1 (stereo not given)	101
NC(=O)CSCc1c(Cl)cccc1Cl	100
N#C/C(=C\c1c(N2CCCCCC2)nc2ccccn2c1=O)C(=O)NCc1ccco1	97.9
O=C(OCc1ccco1)c1ccc(S(=O)(=O)N2CCCCC2)cc1	97.9
O=C(OCC(=O)N1CCN(C(=O)c2ccco2)CC1)c1cc(-c2ccc(Cl)c(Cl)c2Cl)nc2ccccc12	89.1
COc1ccc(/C(C)=N/NC(=O)c2ccc(N(C)C)cc2)cc1	102
O=C(c1ccccc1Br)N1CCN(c2ccccc2)CC1	106
O=C(Nc1nc(-c2ccc(Cl)cc2)cs1)c1cccnc1	87.8
